biological target: Glucose transporter (Leishmania mexicana) (UniProt O61059); assay: ST_JUDE_LEISH: Cytotoxicity at 2uM final concentration against transgenic Leishmania Mexicana promastigotes LmGT2 that are glucose transport deficient and complemented with the L. Mexicana glucose transporter 2. Activity is measured by DNA content using SYBR green in vitro; type: functional

Row | SMILES | inhibition
1 | O=C(Nc1ccc(Cn2ncc(N3CCCNCC3)c(Cl)c2=O)cc1)Nc1ccc(F)cc1[N+](=O)[O-] | 5.42%
2 | Cc1nc(-c2cccc(C(=O)NC3CCC(CCN4CCc5ccc(-c6cccnc6)cc5CC4)CC3)c2)no1 (stereo not given) | 4.24%
3 | c1cncc(CCNCc2ccc(-c3ccc(-c4nc5ccccc5[nH]4)s3)cc2)c1 | 0.7%
4 | Cc1cccc2nc(-c3cccc(-c4cccc(NC(=O)c5cccnc5Cl)c4)c3)[nH]c12 | 3.23%
5 | CC1CN(Cc2csc(Nc3ccccc3)n2)CC(C)O1 (stereo not given) | 3.5%
6 | CCOc1cc(C(=O)NCC2CCN(CC3CCCCC3)CC2)ccc1-c1nc2cc(Cl)ccc2[nH]1 | 1.19%
7 | Cc1cc(N2CCCC2)nc(Nc2ccc(NC(=O)c3ccccc3C)cc2)n1 | 0.46%
8 | CS(=O)(=O)c1ccccc1CNC(=O)c1ccc(-c2ccc(-c3nc4cc(C(F)(F)F)ccc4[nH]3)s2)cc1 | 0.84%
9 | O=C(Nc1ccccc1)Nc1cccc(-c2nn3c(OCC4CCCCN4)cccc3c2-c2ccncc2)c1 (stereo not given) | 1.3%
10 | COc1ccc(CNCC2CCC(CNCCc3ccccc3)CC2)cc1Cl (stereo not given) | 2.3%
11 | Oc1cc2c(cc1CN1CCN(Cc3ccccc3F)CC1)CCC2 | 2.62%
12 | CCCCCN1CCCC(NS(=O)(=O)c2cccc(C(=O)Nc3cccc(C(F)(F)F)c3)c2)C1 (stereo not given) | -2.02%
13 | O=C(/C=C/c1ccc(Cl)c(Cl)c1)NCCCCCN1CCC(NC(=O)Nc2cccc(Cl)c2Cl)CC1 | 6%
14 | CCc1cc(-c2n[nH]c(C(F)(F)F)c2-c2ccccc2)c(O)cc1OC | 2.44%
15 | O=C(CCNc1ccnc(NCCc2ccccc2)n1)Nc1ccccc1 | 2.66%
16 | Cc1ccc(CCC(C)NCC(O)c2cccc(Cl)c2)cc1 (stereo not given) | 11.1%
17 | CN1CCC(N2CCN(Cc3cccc(-c4ccc(-c5nc6cc(C(F)(F)F)ccc6[nH]5)cc4)c3)CC2)CC1 | 2.07%
18 | Cc1ccc(NC(=O)c2ccc3ncccc3c2)cc1OC1CCN(Cc2ccco2)C1 (stereo not given) | 1.55%
19 | Cc1cc(N[C@@H](CC(C)C)C(=O)NCc2cccs2)nc(Nc2ccccc2)n1 | 2.84%
20 | O=C(Nc1ccc2c(c1)OCO2)NC1CCN(c2ccnc(NCc3ccc(F)cc3)n2)CC1 | 0.61%

Row | SMILES | inhibition
21 | CN(C)c1nc2cc(-n3cnc4cc(-c5ccc(Cl)cc5)sc4c3=O)ccc2n1CCCN1CCCC1 | 6.91%
22 | Cc1cc(C)c(C(=O)Nc2n[nH]c3nnc(-c4cccc(F)c4F)cc23)c(C)c1 | 0.28%
23 | Cc1nc(C)c(-c2ccc(Oc3ccc([S+](C)[O-])cc3)cc2)c(O)c1Br (stereo not given) | 3.99%
24 | O=C(Nc1cccc(-c2nn3ccccc3c2-c2ccnc(Nc3ccc(NCCCN4CCOCC4)c(F)c3)n2)c1)c1c(F)cccc1F | 5.22%
25 | O=C(NCc1cccc2ccccc12)C(c1cc2ccccc2o1)N1CCN(C(c2ccccc2)c2ccccc2)CC1 (stereo not given) | -2.97%
26 | O=C(CCc1c[nH]cn1)Nc1cccc(-c2ccc(-c3nc4cc(F)ccc4[nH]3)s2)c1 | 9.84%
27 | Cn1cncc1C(=O)Nc1ccc(-c2ccc(-c3nc4cc(C(F)(F)F)ccc4[nH]3)cc2)cc1 | 4.64%
28 | CC(=O)Nc1ccc(C(=O)Nc2cccc(-c3ccc(-c4nc5cc(F)ccc5[nH]4)s3)c2)cn1 | 2.75%
29 | Cc1cccc(-n2nc(C)c3c2NC(=O)CC3C(=O)c2ccc(Cl)s2)c1 (stereo not given) | 2.73%
30 | O=C(NCCCCCN1CCCN(C(=O)Nc2ccc(Cl)c(C(F)(F)F)c2)CC1)C1CC1c1ccc(Cl)c(Cl)c1 (stereo not given) | 0.24%
31 | NCCNc1ccc([N+](=O)[O-])cc1C(=O)Nc1cccc(Cl)c1 | 2.22%
32 | Cc1ccoc1C(=O)Nc1cccc(-c2cccc(-c3nc4cc(C(F)(F)F)ccc4[nH]3)c2)c1 | -0.44%
33 | CCN(CCCN1CCCCC1)c1cc(C)nc(Nc2ccc(Oc3ccccc3)cc2)n1 | 5.44%
34 | Cc1ccc(NC(=O)c2ccc(N3CCN(c4ccncc4)CC3)cc2)cc1F | 82.4%
35 | Cc1nc(-c2nc(N3CCOCC3)ncc2-c2ccsc2)sc1C | 1.4%
36 | COc1ccc(C(=O)N2CCC(CN3CCOC(c4ccccc4)(c4ccccc4)C3)CC2)cc1 | 2.45%
37 | Nc1nc(N)c2cc(CNc3ccc(Cl)c(Cl)c3)ccc2n1 | -0.28%
38 | CCCCNC[C@@H](O)[C@H](Cc1ccccc1)NC(=O)c1cc(NCC)cc(N2CCCCS2(=O)=O)c1 | 3.45%
39 | COc1ccc(-c2cccc(NC(=O)c3cccc(C#N)c3)c2)cc1CNC(C)C | 5.03%
40 | Cn1nc(-c2ccc(NC(=O)Nc3cc(C(F)(F)F)ccc3F)cc2)c2cnc(NCCc3c[nH]cn3)nc21 | 2.46%

— ChEMBL document CHEMBL3433997, “St. Jude Leishmania screening dataset” (2016)
